Where a name gives a salt, the structure may show the parent alone.
System: Klebsiella aerogenes DSM 30053
Assay: fold change of Histamine concentration vs plate DMSO controls (fold change (ratio)); higher = more amine produced, active = hit call of the paper (significant change in both replicates, either direction)
Settings: incubation time: 27 h, anaerobic, 37 °C
How it was run: (§1)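 Amines were quantified by LC–triple-quadrupole MS in dynamic MRM mode against external calibration curves, with drift correction within each batch. The samples were whole anaerobic mGAM cultures of four gut bacterial strains, grown for 27 h at 37 °C in 80 µL wells and extracted with cold acetonitrile/methanol with 0.1% formic acid, then centrifuged. Values are reported as fold change over DMSO controls on the same plate. The mean of 2 biological replicates is given.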

Fold change of Histamine concentration, inactive:
Clc1ccc(CSC(Cn2ccnc2)c2ccc(Cl)cc2Cl)cc1 (configuration not stated) [Sulconazole nitrate] (20 µM) 0.872
NC(=O)c1ncn([C@@H]2O[C@H](CO)[C@@H](O)[C@H]2O)n1 [Ribavirin] (20 µM) 0.947
CC(C)NCC(O)c1cc(O)cc(O)c1 (configuration not stated) [Metaproterenol sulfate] (20 µM) 0.981
Cc1ccccc1C(=O)Nc1ccc(C(=O)N2CCCC(O)c3cc(Cl)ccc32)c(C)c1 (configuration not stated) [Tolvaptan] (20 µM) 1.05
CC(C)(C)NC(=O)[C@H]1CC[C@H]2[C@@H]3CC[C@H]4NC(=O)C=C[C@]4(C)[C@H]3CC[C@]12C [Finasteride] (20 µM) 0.977
O=c1n(CCCN2CCN(c3cccc(Cl)c3)CC2)nc2ccccn12 [Trazodone hydrochloride] (20 µM) 1.03
NNc1nncc2ccccc12 [Hydralazine hydrochloride] (20 µM) 1.07
CN(C/C=C/c1ccccc1)Cc1cccc2ccccc12 [Naftifine hydrochloride] (20 µM) 0.999
N=c1nc(N2CCCCC2)cc(N)n1O [Minoxidil] (20 µM) 0.98
C=CC[C@@H]1/C=C(\C)C[C@H](C)C[C@H](OC)[C@H]2O[C@@](O)(C(=O)C(=O)N3CCCC[C@H]3C(=O)O[C@H](/C(C)=C/[C@@H]3CC[C@@H](O)[C@H](OC)C3)[C@H](C)[C@@H](O)CC1=O)[C@H](C)C[C@@H]2OC [Tacrolimus Monohydrate] (20 µM) 1.02

System: Clostridium sporogenes DSM 1664
Assay: fold change of Tryptamine concentration vs plate DMSO controls (fold change (ratio)); higher = more amine produced, active = hit call of the paper (significant change in both replicates, either direction)
Settings: incubation time: 27 h, anaerobic, 37 °C
How it was run: as §1

Fold change of Tryptamine concentration, active:
CC(=O)OCC1=C(C(=O)O)N2C(=O)[C@@H](NC(=O)Cc3cccs3)[C@H]2SC1 [Cephalothin sodium salt] (20 µM) 0.0346

Fold change of Tryptamine concentration, inactive:
CN(C(=O)CN(CCO)CC(=O)N(C)C(C)(C)Cc1ccccc1)C(C)(C)Cc1ccccc1 [Oxethazaine] (20 µM) 0.918
CCCCC(CC)CN1C(=O)[C@@H]2[C@H](C1=O)[C@@H]1C=C[C@H]2C1 (mixture of isomers) (20 µM) 0.978
Cc1cc(CC(=O)O)n(C)c1C(=O)c1ccc(Cl)cc1 [Zomepirac sodium salt] (20 µM) 0.971
CC(CNC1CCCCC1)OC(=O)c1ccccc1 (configuration not stated) [Hexylcaine hydrochloride] (20 µM) 1.03
CC(C)n1c(/C=C/C(O)CC(O)CC(=O)O)c(-c2ccc(F)cc2)c2ccccc21 (configuration not stated) [Fluvastatin sodium salt] (20 µM) 0.881
CCCc1cc(=O)[nH]c(=S)[nH]1 [Propylthiouracil] (20 µM) 1.03
CC(=O)Nc1ccc(OCC(O)CNC(C)C)cc1 (configuration not stated) [Practolol] (20 µM) 1.05
C[C@@H]1O[C@@H](O[C@H]2[C@H](Oc3cc(O)c(C(=O)CCc4ccc(O)cc4)c(O)c3)O[C@H](CO)[C@@H](O)[C@@H]2O)[C@H](O)[C@H](O)[C@H]1O [Naringin Dihydrochalcone] (50 µM) 0.968
Nc1cc(-c2ccncc2)c[nH]c1=O [Amrinone] (20 µM) 1.05
CC#CCn1c(N2CCC[C@@H](N)C2)nc2c1c(=O)n(Cc1nc(C)c3ccccc3n1)c(=O)n2C [Linagliptin] (20 µM) 1.07
CCOc1ccc2c(c1)C(C)=CC(C)(C)N2 [Ethoxyquin] (20 µM) 1.06
Cn1c(=O)c2c(ncn2C)n(C)c1=O [Caffeine] (20 µM) 0.982
C[C@]12CC[C@@H]3c4ccc(O)cc4CC[C@H]3[C@@H]1CC[C@@H]2O [Estradiol-17 beta] (20 µM) 0.984
CC(=O)OCC(=O)[C@@]12OC3(CCCC3)O[C@@H]1C[C@H]1[C@@H]3CCC4=CC(=O)C=C[C@]4(C)[C@@]3(F)[C@@H](O)C[C@@]12C [Amcinonide] (20 µM) 0.964
OCCN1CCN(CCCN2c3ccccc3C=Cc3ccccc32)CC1 [Opipramol dihydrochloride] (20 µM) 1.07
CC(C)[N+](C)(CCOC(=O)C1c2ccccc2Oc2ccccc21)C(C)C [Propantheline bromide] (20 µM) 0.971

From the supplement of paper PMC12494721
